Compounds without any hit were thinned out: in the full panel of roughly 79,000, 15% have a hit. Calls of active or inactive are those of the source. No stated cut-off is given here; in the data, active means growth inhibition above about 70%; inactive means the rest.
Assays:
[1] = NCI Yeast Anticancer Drug Screen. Data for the wt1 strain (AID 149);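 further: 0% = growth of vehicle-treated wt1 cultures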; conditions: S. cerevisiae wt1 strain (SPY 50644) growth inhibition, active compounds read high
Outline: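 The wt1 strain was treated with compounds, and growth was compared with vehicle-treated cultures to give inhibition.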

[2] = NCI Yeast Anticancer Drug Screen. Data for the rad50EPP+ strain (AID 151);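 further: 0% = growth of vehicle-treated control cultures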; conditions: S. cerevisiae rad50 mutant strain, active compounds read high
Outline: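 One strain with a rad50 alteration (rad50EPP+) was compound-treated, its growth then compared to that of vehicle controls.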

[3] = NCI Yeast Anticancer Drug Screen. Data for the mgt1 strain (AID 153); conditions: S. cerevisiae mgt1 mutant growth inhibition, active compounds read high
Outline: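 After exposure of the mgt1 yeast mutant to compound, growth was measured and reported as inhibition compared with vehicle controls.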

[4] = NCI Yeast Anticancer Drug Screen. Data for the rad50 strain (AID 155);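 further: 0% = growth of vehicle-only cultures of the same strain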; conditions: S. cerevisiae rad50 strain growth inhibition, active compounds read high
Outline: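 Cells are treated with compound, grown, and their growth is then scored against vehicle-only cultures of the same repair-deficient yeast strain.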

[5] = NCI Yeast Anticancer Drug Screen. Data for the mec2-1 strain (AID 157); conditions: S. cerevisiae mec2-1 strain, active compounds read high
Outline: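 Test agents were screened against the mec2-1 yeast strain, with defined DNA repair or cell cycle alteration. Growth was scored as inhibition against vehicle-only controls.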

[6] = NCI Yeast Anticancer Drug Screen. Data for the rad14 strain (AID 159);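 further: 0% = growth of vehicle-treated control cultures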; conditions: S. cerevisiae rad14 strain growth inhibition, active compounds read high
Outline: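 Readout: yeast growth inhibition, referenced to vehicle-only cultures. Strain bears a defined alteration in DNA damage repair.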

[7] = NCI Yeast Anticancer Drug Screen. Data for the sgs1 mgt1 strain (AID 161);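 further: 0% = growth of cultures given vehicle only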; conditions: S. cerevisiae sgs1 mgt1 strain, active compounds read high
Outline: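 Mutant yeast exposed to compound; growth scored against vehicle-only wells.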

[8] = NCI Yeast Anticancer Drug Screen. Data for the CLN2oe strain (AID 163);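 further: 0% = growth of vehicle-only control cultures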; conditions: S. cerevisiae CLN2oe strain, active compounds read high
Outline: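 Here, growth inhibition in a cell-cycle-altered yeast strain after compound exposure was quantified against vehicle control growth.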

[9] = NCI Yeast Anticancer Drug Screen. Data for the cln2 rad14 strain (AID 165);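 further: 0% = growth equal to vehicle treated cultures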; conditions: S. cerevisiae cln2 rad14 strain, active compounds read high
Outline: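 Growth of compound-exposed yeast (cln2 rad14 genotype) measured and expressed as inhibition relative to vehicle.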

[10] = NCI Yeast Anticancer Drug Screen. Data for the bub3 strain (AID 167); conditions: S. cerevisiae bub3 mutant strain, active compounds read high
Outline: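 Part of a panel of yeast mutants defective in DNA damage repair or cell cycle regulation. Each strain is grown with compound, and inhibition is calculated relative to solvent-treated cultures.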

[11] = NCI Yeast Anticancer Drug Screen. Data for the wt2 strain (AID 169);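 further: 0% = growth of vehicle-treated yeast cultures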; conditions: S. cerevisiae wt2 strain growth inhibition, active compounds read high
Outline: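 Genetically defined yeast strains from a DNA-repair/cell-cycle panel were used. Compound-exposed yeast growth was measured, and the inhibition was calculated relative to vehicle treatment.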

[12] = NCI Yeast Anticancer Drug Screen. Data for the mlh1 strain (AID 171);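 further: 0% = growth of vehicle-treated control cultures of the same strain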; conditions: S. cerevisiae mlh1 strain growth inhibition, active compounds read high
Outline: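 Here the genetically defined yeast mutant is grown with each compound, and the extent to which its growth falls below that of vehicle-exposed cells is reported.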

[13] = NCI Yeast Anticancer Drug Screen. Data for the sgs1 strain (AID 173);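 further: 0% = growth of vehicle-only control cultures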; conditions: S. cerevisiae sgs1 mutant, active compounds read high
Outline: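 Relative growth inhibition, referenced to vehicle, was determined in a yeast strain with a defined alteration affecting DNA damage repair or cell cycle control after compound exposure.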

[14] = NCI Yeast Anticancer Drug Screen. Data for the mlh1 rad18 strain (AID 175); conditions: S. cerevisiae mlh1 rad18 strain growth inhibition, active compounds read high
Outline: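 In this whole-cell yeast screen, a strain with altered DNA damage repair is challenged with compound, and its growth is measured against matched vehicle-treated controls.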

[15] = NCI Yeast Anticancer Drug Screen. Data for the rad18 strain (AID 177); conditions: S. cerevisiae rad18 mutant growth inhibition, active compounds read high
Outline: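 Screen uses a yeast strain with a defined lesion in DNA damage repair; compound effect is read as loss of growth compared to untreated vehicle cultures.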

[16] = at 5.0 µM (retest, dose inferred, filed as 0.5)
[17] = at 50.0 µM (retest, dose inferred, filed as 5.0)

Measured: growth inhibition

CC1C=CN(N(C)C)C2=C1C(=O)c1cnccc1C2=O (stereo unspecified)
inactive: [1]; at 1.2 µM -1% | [1]; at 3.7 µM 7% | [1]; at 11.0 µM 47% | [2]; at 1.2 µM -4% | [2]; at 3.7 µM 53% | [3]; at 1.2 µM -31% | [3]; at 3.7 µM 9% | [3]; at 11.0 µM 51% | [4]; at 1.2 µM 31% | [4]; at 3.7 µM 68% | [5]; at 1.2 µM -36% | [5]; at 3.7 µM -23% | [5]; [16] 30% | [5]; at 11.0 µM 49% | [6]; at 1.2 µM -70% | [6]; at 3.7 µM -31% | [6]; at 11.0 µM 46% | [7]; [16] 48% | [8]; at 1.2 µM -11% | [8]; at 3.7 µM 10% | [8]; at 11.0 µM 49% | [9]; [16] 25% | [9]; [17] -18% | [10]; at 1.2 µM -38% | [10]; at 3.7 µM -8% | [10]; [16] 12% | [10]; at 11.0 µM 46% | [10]; [17] 6% | [11]; at 1.2 µM 5% | [11]; at 3.7 µM 6% | [11]; at 11.0 µM 43% | [12]; at 1.2 µM -48% | [12]; at 3.7 µM -23% | [12]; at 11.0 µM 40% | [13]; at 1.2 µM 41% | [13]; at 3.7 µM 46% | [13]; at 11.0 µM 65% | [15]; at 1.2 µM 66%
active: [1]; at 33.0 µM 83% | [1]; at 100.0 µM 96% | [2]; at 11.0 µM 82% | [2]; at 33.0 µM 91% | [2]; at 100.0 µM 93% | [3]; at 33.0 µM 87% | [3]; at 100.0 µM 96% | [4]; [16] 81% | [4]; at 11.0 µM 86% | [4]; at 33.0 µM 93% | [4]; [17] 93% | [4]; at 50.0 µM 85% | [4]; at 100.0 µM 96% | [5]; at 33.0 µM 86% | [5]; [17] 95% | [5]; at 50.0 µM 92.2% | [5]; at 100.0 µM 96% | [6]; at 33.0 µM 89% | [6]; at 100.0 µM 95% | [7]; [17] 86% | [7]; at 50.0 µM 89.7% | [8]; at 33.0 µM 90% | [8]; at 100.0 µM 93% | [9]; at 50.0 µM 87.8% | [10]; at 33.0 µM 89% | [10]; at 50.0 µM 85.2% | [10]; at 100.0 µM 97% | [11]; at 33.0 µM 90% | [11]; at 100.0 µM 96% | [12]; at 33.0 µM 89% | [12]; at 100.0 µM 97% | [13]; at 33.0 µM 93% | [13]; at 100.0 µM 96% | [14]; [16] 83% | [14]; [17] 95% | [14]; at 50.0 µM 89.8% | [15]; at 3.7 µM 87% | [15]; at 11.0 µM 90% | [15]; at 33.0 µM 96% | [15]; at 100.0 µM 96%

Cc1ccc2oc(-c3cccc(N)c3)nc2c1
inactive: [1]; at 1.2 µM 0% | [1]; at 3.7 µM -4% | [1]; at 11.0 µM 2% | [1]; at 33.0 µM 0% | [1]; at 100.0 µM 5% | [2]; at 1.2 µM 1% | [2]; at 3.7 µM 2% | [2]; at 11.0 µM 10% | [2]; at 33.0 µM 23% | [2]; at 100.0 µM 36% | [3]; at 1.2 µM -6% | [3]; at 3.7 µM -13% | [3]; at 11.0 µM -4% | [3]; at 33.0 µM 6% | [3]; at 100.0 µM 24% | [4]; at 1.2 µM -3% | [4]; at 3.7 µM 4% | [4]; [16] -7% | [4]; at 11.0 µM 1% | [4]; at 33.0 µM 12% | [4]; [17] 10% | [4]; at 50.0 µM 17.4% | [4]; at 100.0 µM 29% | [5]; at 1.2 µM -2% | [5]; at 3.7 µM -3% | [5]; [16] -10% | [5]; at 11.0 µM 3% | [5]; at 33.0 µM 3% | [5]; [17] 13% | [5]; at 50.0 µM 3.95% | [5]; at 100.0 µM 8% | [6]; at 1.2 µM 1% | [6]; at 3.7 µM 3% | [6]; at 11.0 µM 9% | [6]; at 33.0 µM 18% | [6]; at 100.0 µM 27% | [7]; [16] 10% | [7]; [17] 48% | [7]; at 50.0 µM -18.8% | [8]; at 1.2 µM -5% | [8]; at 3.7 µM -6% | [8]; at 11.0 µM -4% | [8]; at 33.0 µM 6% | [8]; at 100.0 µM 15% | [9]; [16] -42% | [9]; [17] -2% | [9]; at 50.0 µM 27.5% | [10]; at 1.2 µM -6% | [10]; at 3.7 µM -3% | [10]; [16] 9% | [10]; at 11.0 µM 9% | [10]; at 33.0 µM 23% | [10]; [17] 36% | [10]; at 50.0 µM 23.4% | [10]; at 100.0 µM 35% | [11]; at 1.2 µM -3% | [11]; at 3.7 µM -2% | [11]; at 11.0 µM -2% | [11]; at 33.0 µM 1% | [11]; at 100.0 µM 11% | [12]; at 1.2 µM -4% | [12]; at 3.7 µM 6% | [12]; at 11.0 µM -2% | [12]; at 33.0 µM 2% | [12]; at 100.0 µM 21% | [13]; at 1.2 µM -1% | [13]; at 3.7 µM 0% | [13]; at 11.0 µM 2% | [13]; at 33.0 µM 5% | [13]; at 100.0 µM 10% | [14]; [16] -7% | [14]; [17] 28% | [14]; at 50.0 µM -6% | [15]; at 1.2 µM -2% | [15]; at 3.7 µM -4% | [15]; at 11.0 µM 3% | [15]; at 33.0 µM 17% | [15]; at 100.0 µM 53%

From PubChem BioAssay (NCI)
